Reference: PubChem BioAssay (NCI)
Compounds without any hit were thinned out: in the full panel of roughly 83,000, 20% have a hit.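 Treatment: one concentration, 48 hours, 96-well format. Scoring: percent growth, with anything below 10 considered active.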 Values without a mark were called inactive. The source made the active and inactive calls.

Assays:
Assay in all cases: NCI-60 one-dose screen, 48 h (100 = growth as untreated, 0 = no growth, -100 = all killed)
Conditions in all cases: 10 µM unless noted
[1] = tested on: HCT-15 colon
[2] = tested on: HT29 colon
[3] = tested on: SNB-75 CNS
[4] = tested on: SNB-19 CNS
[5] = tested on: U251 CNS
[6] = tested on: PC-3 prostate
[7] = tested on: SK-MEL-5 melanoma
[8] = tested on: UACC-62 melanoma
[9] = tested on: LOX IMVI melanoma
[10] = tested on: SK-MEL-28 melanoma
[11] = tested on: EKVX NSCLC
[12] = tested on: SN12C renal
[13] = tested on: UO-31 renal
[14] = tested on: TK-10 renal
[15] = tested on: ACHN renal
[16] = tested on: A498 renal
[17] = tested on: CCRF-CEM leukemia
[18] = tested on: MOLT-4 leukemia
[19] = tested on: SK-MEL-2 melanoma
[20] = tested on: CAKI-1 renal

Row | SMILES | growth [1] | growth [2] | growth [3] | growth [4] | growth [5] | growth [6] | growth [7] | growth [8] | growth [9] | growth [10] | growth [11] | growth [12] | growth [13] | growth [14] | growth [15] | growth [16] | growth [17] | growth [18] | growth [19] [%] | growth [20] [%]
1 | COc1ccc2c(=O)c(OC)c(-c3cc(OC)c(OC)c(OC)c3)oc2c1 | 101% | 98.2% | 79.5% | 92.5% | 96.1% | 67.7% | 75.4% | 70.5% | 82.7% | 97.4% | 109% | 77% | -82.5% (active) | 124% | 92.2% | 96.1% | 93.4% | 99.6% |  | 
2 | O=C(/C=C/c1cccc(Nc2ccnc3cc(Cl)ccc23)c1)c1ccc(Cl)cc1 | 54.8% | 21.8% | 67.6% | 63.2% | 49.9% | 62.9% | 39.6% | 50.2% | 11.2% | 71% | 60.3% | 37.6% | 30.1% | 49% | 51.1% | 44.1% | 24.4% | 24.1% |  | 
3 | CC(=O)OC1Oc2cc(C)c(C)cc2-c2oc(=O)c(-c3ccccc3)cc21 (configuration not stated) | 6.95% (active) | -23.7% (active) | -1.15% (active) | 26.9% | 13.2% | -11.4% (active) | 16.7% | 14.2% | 41.9% |  | 40.5% | 43.6% | 16.5% | 13.9% | 34% | -1.55% (active) | -37.8% (active) | -20.4% (active) | 17.3 | 24.8
4 | Nc1ccc(N=Nc2ccccc2)cc1[N+](=O)[O-] | 68.8% | 92% | 73.3% | 95.3% | 86.7% | 83.9% | 93.1% | 73% | 77.9% |  | 75.2% | 84.6% | 45.9% | 82.8% | 89.9% | 109% | 97.7% | 74.1% | 87.2 | 66
5 | COc1cccc(C2=NN(C(C)=O)C(c3cc(OC)c(OC)c(OC)c3)C2)c1 (configuration not stated) | 31.6% | 8.66% (active) | -30.1% (active) | 26.9% | 31.1% | 16.9% | 15.7% | 51.7% | 48.6% |  | 47.4% | 42.7% | -29.9% (active) | 78.4% | 56.1% | 71.3% | -7.81% (active) | 9.77% (active) | 26.9 | 216
6 | COc1ccc(N2CCN(CC(=O)N3CCN(c4nnc(-c5ccccc5)c(-c5ccccc5)n4)CC3)CC2)cc1 | 35.9% | 26.1% | 70.2% | 62.8% | 46.7% | 22% | 13.9% | 56.7% | 44.6% | 71.3% | 35.3% | 46.8% | 24.9% | 64.7% | 40.5% | 44.1% | 32.4% | 1.56% (active) |  | 76.5
7 | CC(=O)N1N=C(c2ccc(Nc3nc(NCCO)nc(NCCO)n3)cc2)CC1c1ccc(Cl)cc1 (configuration not stated) | 94.5% | 86.8% | 84.7% | 86.3% | 94.3% | 81.4% | 98.3% | 107% | 93.6% | 104% | 91.9% | 98.8% | 96.9% | 83.3% | 96.4% | 102% | 114% | 116% |  | 
8 | CN(C)CCCNc1nn2c(=O)c3ccccc3nc2c2ccccc12 | 55.3% | 32.6% | 51.2% | 69.7% | 57.2% | 62.1% | 52.6% | 67.3% | 33.8% | 93.2% | 53.5% | 58.3% |  | 75.3% | 29.9% | 92% | 30.3% | -19.6% (active) |  | 20.8
9 | N[C@H](CS)C(=O)O | 96.6% | 95.9% | 84.2% | 96.1% | 105% | 94.1% | 105% | 99.9% | 100% | 125% | 97.7% | 107% | 92.4% | 97.3% | 102% | 117% | 90.8% | 104% |  | 70.4
10 | CC(=O)N1N=C(c2ccc3c(c2)OCO3)CC1c1c(C)nn(-c2ccccc2)c1N(C)Cc1ccccc1 (configuration not stated) | 79.2% | 49.8% | 78.7% | 64.8% | 72.3% | 34.3% | 79.8% | 49.5% | 86.5% | 93.3% | 72.9% | 72.9% | 51.9% | 80.9% | 81.3% | 67.4% | 69.5% | 41.9% |  | 
11 | O=C(CNC(=O)c1cccc2ccccc12)Nc1ccccc1Cc1ccccc1 | 28% [5 µM] | 4.74% [5 µM] (active) | 32% [5 µM] | 54.3% [5 µM] | 24.3% [5 µM] | 31.6% [5 µM] | 34.4% [5 µM] | 51.3% [5 µM] | 38.2% [5 µM] | 61% [5 µM] | 54.9% [5 µM] | 56.3% [5 µM] | 60.7% [5 µM] | 49.6% [5 µM] | 56.9% [5 µM] | 38.2% [5 µM] | 20.4% [5 µM] | 19.2% [5 µM] |  | 
12 | Cc1cc(C)c2c(N)c3cccc(C)c3nc2n1 | 10.4% | 0.696% (active) | 10.4% | 18.6% | 17.4% | -4.42% (active) | -38.7% (active) | -45.8% (active) | 1.49% (active) | -9.8% (active) | 3.6% (active) | 6.82% (active) | -84.5% (active) | -1.3% (active) | 5.96% (active) | -57.2% (active) |  | -10.5% (active) |  | 
13 | O=C(/C=C/c1c(-c2ccccc2)[nH]c2ccccc12)S(=O)(=O)c1ccccc1 | 38.1% | 34% | 84.5% | 82.4% | 76.5% | 36.5% | 37.4% | 39.1% | 56.5% | 72.5% | 64.3% | 73.6% | 31% | 121% | 71.8% | 53.8% | 30.2% | 20.4% |  | 200
14 | COc1cc(C2=NN(C=O)C(c3cccc(Nc4ccnc5cc(Cl)ccc45)c3)C2)cc(OC)c1OC (configuration not stated) | 52.4% | 22% | 74.3% | 76.2% | 66.8% | 42.7% | 68.1% | 96.4% | 54.5% | 90.6% | 79.3% | 77.2% | 68.7% | 87.9% | 86.2% | 62.5% | 53.9% | 27.9% |  | 
15 | CCCc1n(Cc2ccc3ccccc3c2)cc[n+]1Cc1ccc2ccccc2c1 | 53.8% | -22.5% (active) | -13.9% (active) | -7.08% (active) | 0.776% (active) | -2.89% (active) | -98.1% (active) | -67.2% (active) | -84.3% (active) | -40.3% (active) | 21.1% | -3.87% (active) | 34.8% | -8.58% (active) | 42.3% | -3.35% (active) | 11.8% | -5.48% (active) |  | 
16 | COc1ccc(Oc2ccccc2NC(=O)CNC(=O)c2cccc3ccccc23)cc1 | 17.2% [5 µM] | 2.75% [5 µM] (active) | 41.6% [5 µM] | 51.4% [5 µM] | 16.9% [5 µM] | 21.5% [5 µM] | 10.3% [5 µM] | 37.5% [5 µM] | 22.3% [5 µM] | 60.6% [5 µM] | 46.3% [5 µM] | 46.7% [5 µM] |  | 47.6% [5 µM] | 40.3% [5 µM] | 7% [5 µM] (active) | 15.5% [5 µM] | 17.1% [5 µM] |  | 
